Values joined by “and” are separate entries in the source; they are usually repeats but may differ in a detail not shown here. Equal entries are not always repeated. Records with an inconclusive call do not appear. Active and inactive are the calls of the source. Rule for the calls, unless noted: active = hit-call score of the fitted dose curve at least 0.9, where 1 is the maximum; inactive = score below 0.9.
Tests used:
[1] = BSK_BT_PBMCCytotoxicity: PBMC Cytotoxicity Assessment in the BioMAP Diversity Plus: BT Assay (AID 2284225); conditions: primary human B cells with PBMC;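 note: PBMC viability measured by Alamar Blue dye reduction fluorescence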
Summary of the method: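 PBMC (75,000/well) pretreated with compound 1 h, then activated with SEB and TSST-1 (20 ng/mL each final), incubated 90 h; Alamar Blue added 6 h, fluorescence read at 546/580 nm. Fitted relative to DMSO.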

[2] = read-out: Secreted IgG (sIgG), gene 3500; assay: BSK_BT_sIgG: BioMAP Diversity Plus: BT Assay for Secreted IgG (sIgG) Biomarker Activity (AID 2284226); conditions: primary human B cells with PBMC
Summary of the method: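 Read-out: ELISA for secreted IgG after 24 h of chemical exposure in a B cell plus PBMC co-culture. Values reflect upward-direction fitting against DMSO negative controls.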

[3] = read-out: Interleukin 6 (IL6), IL6 (gene 3569); assay: BSK_BT_xIL6: BioMAP Diversity Plus: BT Assay for Interleukin 6 (IL6) Biomarker Activity (AID 2284228); conditions: primary human B cells with PBMC
Summary of the method: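 Readout: secreted IL-6 via Luminex xMAP multiplex, 24 h post-dosing. System: primary human B cells co-cultured with PBMC. Signal change scored relative to DMSO vehicle, positive fitting direction.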

[4] = read-out: Interleukin 17A (IL17A), IL17A (gene 3605); assay: BSK_BT_xIL17A: BioMAP Diversity Plus: BT Assay for Interleukin 17A (IL17A) Biomarker Activity (AID 2284229); conditions: primary human B cells with PBMC
Summary of the method: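 Luminex xMAP readout of secreted IL-17A; human B cell + PBMC co-culture; 24 h post-dose; positive-direction fit vs DMSO negative control.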

[5] = read-out: Tumor necrosis factor (Homo sapiens) (UniProt P01375); assay: BSK_BT_xTNFa: BioMAP Diversity Plus: BT Assay for Tumor necrosis factor alpha (TNF-alpha) Biomarker Activity (AID 2284230); conditions: primary human B cells with PBMC
Summary of the method: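 Compounds were added to a B cell plus PBMC co-culture, and after 24 h secreted TNF-alpha was quantified with Luminex xMAP technology, with responses fitted upward from the DMSO control.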

[6] = read-out: Collagen I, COL1A1 (gene 1277); assay: BSK_MyoF_CollagenI: BioMAP Diversity Plus: MyoF Assay for Collagen I Biomarker Activity (AID 2284238); conditions: primary human lung fibroblasts
Summary of the method: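 ELISA readout of Collagen I after 24 h chemical treatment of primary human lung fibroblast cultures; gain of signal scored relative to DMSO vehicle baseline.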

[7] = read-out: Collagen III, COL3A1 (gene 1281); assay: BSK_MyoF_CollagenIII: BioMAP Diversity Plus: MyoF Assay for Collagen III Biomarker Activity (AID 2284239); conditions: primary human lung fibroblasts
Summary of the method: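 Lung fibroblast culture; 24 h compound exposure; collagen III by ELISA; gain-of-signal fit vs DMSO baseline.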

[8] = read-out: Interleukin 17F (IL17F), IL17F (gene 112744); assay: BSK_BT_xIL17F: BioMAP Diversity Plus: BT Assay for Interleukin 17F (IL17F) Biomarker Activity (AID 2284243); conditions: primary human B cells with PBMC
Summary of the method: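 Secreted IL-17F, read on LumineX xMAP beads, was taken as the endpoint. Cultures combined human B cells and peripheral blood mononuclear cells, sampled 24 hours after dosing, with DMSO serving as negative control.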

[9] = read-out: Actin alpha 1 (ACTA1), ACTA1 (gene 58); assay: BSK_MyoF_ACTA1: BioMAP Diversity Plus: MyoF Assay for Actin alpha 1 (ACTA1) Biomarker Activity (AID 2284244); conditions: primary human lung fibroblasts
Summary of the method: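 Lung fibroblasts, human primary, 24 h compound exposure → a-SMA ELISA. Positive-direction fit vs DMSO control.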

[10] = read-out: Interleukin 2 (IL2), IL2 (gene 3558); assay: BSK_BT_xIL2: BioMAP Diversity Plus: BT Assay for Interleukin 2 (IL2) Biomarker Activity (AID 2284245); conditions: primary human B cells with PBMC
Summary of the method: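 B cell + PBMC co-culture (human primary), compound added, 24 h incubation; secreted IL-2 measured multiplexed on Luminex xMAP; gain-of-signal fit vs DMSO.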

[11] = read-out: Basic fibroblast growth factor (bFGF), FGF2 (gene 2247); assay: BSK_MyoF_bFGF: BioMAP Diversity Plus: MyoF Assay for Basic fibroblast growth factor (bFGF) Biomarker Activity (AID 2284246); conditions: primary human lung fibroblasts
Summary of the method: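 ELISA-measured bFGF level serves as the read-out, taken 24 h after chemical dosing of human lung fibroblasts. Values represent signal gain over the DMSO negative control.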

[12] = read-out: Collagen IV, COL4A1 (gene 1282); assay: BSK_MyoF_CollagenIV: BioMAP Diversity Plus: MyoF Assay for Collagen IV Biomarker Activity (AID 2284247); conditions: primary human lung fibroblasts
Summary of the method: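 Steps: dose human lung fibroblasts; culture 24 h; quantify Collagen IV by ELISA; fit increase versus DMSO control. Parallel SRB total-protein staining (0.1% SRB after 10% TCA fixation, 560 nm) tracks overt cytotoxicity.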

[13] = TAMU_HCS_1.5hr_SingleDonor1434_Cytotoxicity: Cytotoxicity Assessment using High-content Screening (HCS) Fluorescent Imaging for the Texas A&M University (TAMU) 1.5-hr Human Induced Pluripotent Stem Cell (iPSC)-derived Cardiotoxicity Assay (AID 2284234; active = hit-call score of the fitted dose curve at least 0.9, where 1 is the maximum)
Summary of the method: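 Human iPSC-derived cardiomyocytes dosed at 0.2, 1, 10, 100 uM final (0.5% DMSO) for 90 min at 37 C. Hoechst 33342-stained nuclei counted by 10x high-content imaging; POD is EC10, a 10% drop in total cell count versus DMSO.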

[14] = TAMU_PeakParms_SingleDonor1434_QT: Texas A&M University (TAMU) 1.5-hr Human Induced Pluripotent Stem Cell (iPSC)-derived Cardiomyocytes Calcium (Ca+2) Flux Assay for Cardiotoxicity: QT (decay-rise ratio) (AID 2284235; active = hit-call score of the fitted dose curve at least 0.9, where 1 is the maximum)
Summary of the method: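 iPSC-derived cardiomyocytes (single donor 1434) dosed at 0.2, 1, 10, 100 uM final in 0.5% DMSO, 90 min at 37C. Ca2+ flux fluorescence decay/rise ratio; EC05 (5% increase versus DMSO) as POD, excluding beat-arrest and severe-notch data.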

[15] = CCTE_Mundy_HCI_hNP1_CellTiter: CCTE's Cell Titer-Glo 2 Assay in human neuroprogenitor cells for Viability, Mundy Lab (AID 2284241; active = hit-call score of the fitted dose curve at least 0.9, where 1 is the maximum;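 for AC50: a hit is a drop in ATP luminescence versus DMSO meaning reduced viability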)
Summary of the method: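 Measures ATP content in human neural progenitors derived from WA09 embryonic cells. Read-out at 26.5 hours after dosing, with DMSO serving as the negative control and baseline.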

[16] = UKN4_HCS_LUHMES_cell_viability: Viability Assessment in the University of Konstanz (UKN) Leist Lab Neurite Outgrowth Assay in human LUHMES cells (UKN4) (AID 2284232)
Summary of the method: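 Fluorescence intensity from high-content imaging of Hoechst H-33342/calcein-AM-stained cells served as the viability read-out. Human LUHMES precursors were differentiated 2 days, replated and treated 24 h; curves were fitted bidirectionally against DMSO.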

[17] = UKN2_HCS_IMR90_cell_viability: Viability Assessment in the University of Konstanz (UKN) Leist Lab Neural Crest Cell Migration Assay in human induced IMR90 Pluripotent Stem Cells (UKN2) (AID 2284233);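 note: viability of neural crest cells differentiated from IMR90 iPSC measured by calcein-AM fluorescence imaging; cells exposed to compound for 24 h after a 24 h migration phase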
Summary of the method: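 iPSC-derived (IMR90) neural crest cells seeded around silicone stoppers on PLO/laminin/fibronectin; after 24 h migration in N2-S with EGF/FGF, chemical added for 24 h. Calcein-AM/Hoechst stained 30 min, high-content imaged; bidirectional fit versus DMSO.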

[18] = CCTE_Mundy_HCI_Cortical_NOG_NeuronCount: CCTE's Neurite Outgrowth Assay in rat cortical cells for Neuron Count, Mundy Lab (AID 2284236; active = hit-call score of the fitted dose curve at least 0.9, where 1 is the maximum;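 note: neurons counted by imaging betaIII-tubulin and Hoechst stained cortical cells; cells exposed to compound for about 48 hours before fixation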)
Summary of the method: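 Read-out: neuron number by high-content imaging of betaIII-tubulin (Alexa Fluor-488) and Hoechst-labelled rat primary cortical cells.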

[19] = CCTE_Mundy_HCI_Cortical_NOG_BPCount: CCTE's Neurite Outgrowth Assay in rat cortical cells for Branch Point Count, Mundy Lab (AID 2284237);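 for AC50: branch points counted about two days after chemical exposure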
Summary of the method: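 Measured 50.33 h after dosing, this morphology endpoint uses rat primary cortical cultures labelled for betaIII-tubulin. Branch points are quantified by high-content imaging, with DMSO as negative control and baseline.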

[20] = CCTE_Mundy_HCI_Cortical_Synap_Neur_Matur_NeuronCount: CCTE's Synaptogenesis and Neurite Maturation Assay in rat cortical cells for Neuron Count, Mundy Lab (AID 2284242; active = hit-call score of the fitted dose curve at least 0.9, where 1 is the maximum;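 for AC50: hits reduce neuron count versus DMSO baseline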)
Summary of the method: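 Neuron number was scored by automated high-content imaging of Hoechst- and MAP2-labelled rat primary cortical cells. Glial growth was arrested with AraC at DIV 5, compounds were applied from DIV 7, and cultures ended at DIV 12.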

Measured: AC50

Tumor necrosis factor (Homo sapiens), sequence (P01375 whole entry, looked up): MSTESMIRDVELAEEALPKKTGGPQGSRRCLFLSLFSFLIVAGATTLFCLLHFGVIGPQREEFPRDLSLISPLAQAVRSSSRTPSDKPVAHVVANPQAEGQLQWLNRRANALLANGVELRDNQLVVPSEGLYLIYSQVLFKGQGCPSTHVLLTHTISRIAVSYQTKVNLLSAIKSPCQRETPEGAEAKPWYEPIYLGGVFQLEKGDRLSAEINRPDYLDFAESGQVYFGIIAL

OCCC(F)(F)C(F)(F)C(F)(F)C(F)(F)F
not listed: [13] | [14] | [15] | [16] | [17] | [18] | [19] | [20]
inactive: all other assays above

c1ccc2c(c1)-c1cccc3c1c-2cc1ccccc13
inactive: [13] | [14]

OC(O)(C(F)C(O)(O)C(F)(F)F)C(F)(F)F
inactive: [1] | [4] | [5] | [6] | [7] | [15] | [9] | [11] | [12]
active: [2] 32.6 µM and 39.1 µM | [3] 53.3 µM and 52 µM | [8] 46.7 µM and 30 µM | [10] 40.6 µM and 22.3 µM

OCc1c[nH]c2ccccc12
active: [2] 30.8 µM | [3] 3.97 µM | [10] 1.81 µM
inactive: [1] | [4] | [5] | [6] | [7] | [8] | [9] | [11] | [12]

Nc1ccn([C@@H]2O[C@H](CO)[C@@H](O)[C@@H]2O)c(=O)n1
inactive: [16] | [17] | [15]
active: [18] 1.58 µM and 2.33 µM | [19] 11.9 µM and 3 µM | [20] 4.39 µM and 3.57 µM

S=P(N1CC1)(N1CC1)N1CC1
active: [2] 2.71 µM | [8] 20.9 µM
inactive: [1] | [3] | [4] | [5] | [6] | [7] | [9] | [10] | [11] | [12]

FC(F)C(F)(F)COCC1CO1 (stereo not drawn)
not listed: [13] | [14] | [15] | [16] | [17] | [18] | [19] | [20]
inactive: all other assays above

FC(F)=C(F)C(F)(F)C(F)(F)C(F)(F)C(F)(F)C(F)(F)C(F)(F)F
not listed: [13] | [14] | [16] | [17] | [18] | [19] | [20]
inactive: all other assays above

CC(C)C(=O)Nc1ccc([N+](=O)[O-])c(C(F)(F)F)c1
inactive: [13] | [14]

O=S(=O)(O)CCC(F)(F)C(F)(F)C(F)(F)C(F)(F)C(F)(F)C(F)(F)F
not listed: [13] | [14] | [15] | [16] | [17] | [18] | [19] | [20]
inactive: all other assays above

CCCC(CCC)C(=O)O
inactive: [16] | [17] | [14] | [19] | [15] | [20]

CCN(CC)C(=S)SSC(=S)N(CC)CC
active: [13] 50 µM

FC(F)(F)C(F)(F)C(F)(F)C(F)(F)C(F)(F)C(F)(F)I
inactive: [1] | [2] | [3] | [4] | [5] | [15] | [8] | [10] | [11]
active: [6] 33.1 µM and 39.4 µM | [7] 30 µM | [9] 17.8 µM and 30 µM | [12] 51.3 µM and 47.7 µM

NCC(F)(F)C(F)(F)C(F)(F)C(F)(F)F
not listed: [13] | [14] | [15] | [16] | [17] | [18] | [19] | [20]
inactive: all other assays above

Cn1cc[nH]c1=S
inactive: [18] | [19] | [15]

Cc1cccc(O)c1C
not listed: [13] | [14] | [15] | [16] | [17] | [18] | [19] | [20]
inactive: all other assays above

OC[C@H]1O[C@@](CO)(O[C@H]2O[C@H](CO)[C@@H](O)[C@H](O)[C@H]2O)[C@@H](O)[C@@H]1O
inactive: [13]

OC(Cn1cncn1)(Cn1cncn1)c1ccc(F)cc1F
inactive: [19] | [15]

O=C(Cl)C(F)(F)C(F)(F)C(F)(F)C(=O)Cl
not listed: [13] | [14] | [16] | [17] | [18] | [19] | [20]
inactive: all other assays above

C[Si](C)(C)C(F)(F)C(F)(F)C(F)(F)F
not listed: [13] | [14] | [15] | [16] | [17] | [18] | [19] | [20]
inactive: all other assays above

NNC(=O)c1ccncc1
inactive: [19] | [15] | [20]

NC(=O)N1c2ccccc2C=Cc2ccccc21
inactive: [16] | [17] | [18] | [19] | [15]

C[C@]12C=CC(=O)C=C1CC[C@H]1[C@@H]3C[C@@H](O)[C@](O)(C(=O)CO)[C@@]3(C)C[C@H](O)[C@@]12F
active: [18] 23.6 µM | [19] 20.1 µM | [15] 25.6 µM | [20] 3.75 µM

FC(F)(F)COC(OCC(F)(F)F)OCC(F)(F)F
not listed: [13] | [14] | [15] | [16] | [17] | [18] | [19] | [20]
inactive: all other assays above

c1ccc2cc3ccccc3cc2c1
inactive: [18] | [19] | [15]

COc1cc2c(c(OC)c1OC)-c1ccc(OC)c(=O)cc1[C@@H](NC(C)=O)CC2
active: [18] 0.0535 µM | [19] 0.00988 µM | [15] 0.0224 µM | [20] 0.0339 µM
inactive: [14]

Reference: PubChem BioAssay (EPA / NIEHS)
